MCF10A rerep: induces DNA re-replication in MCF 10a normal breast cells; MCF 10A DNA re-replication, Hoechst nuclear intensity, 48 h; Potency, µM (highest dose often 46.1 µM), usual class: activators; 350,000 tested, 2.9% active; AID 624296; also: nearly all actives have a fitted effect of over 50% in size
HT1080 IDH1KD tx: kills HT-1080 cells with IDH1 knockdown; Potency, µM (top dose mostly 46.1 µM), actives largely listed as cytotoxic; 360,000 tested, 2% active; HT-1080 IDH1 knockdown viability, ATP luminescence, 48 h
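Luminescent ATP read-out (CellTiter-Glo, 10 min at room temperature) after 48 h compound exposure at 37 °C gave viability of IDH1-knockdown HT-1080 cells. Activity was normalised to DMSO and cell-free wells, then fitted as concentration-response curves.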
HT1080-NT tox: kills 2HG-producing HT-1080-NT fibrosarcoma cells. HT-1080-NT fibrosarcoma viability, CellTiter-Glo ATP luminescence, 48 h. Potency, µM (series often up to 46.1 µM), actives largely listed as cytotoxic. 360,000 tested, 1.6% active;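 also: NT is the 2HG producing partner of a matched IDH1 knockdown line; nearly all actives have a fitted effect of over 55% in size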
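Read-out is CellTiter-Glo luminescence after 10 minutes at room temperature, following 48 hours' compound treatment of HT-1080-NT cells (750 cells/well, RPMI, 5% FBS, 37 degrees C).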
KB-3-1 cytotox: KB-3-1 parental cell cytotoxicity; KB-3-1 viability, CellTiter-Glo ATP luminescence, 72 h; 400,000 tested, 1.4% active; AID 1347075; Potency, µM (titrated, usually from 46.1 µM), actives largely listed as cytotoxic; also: nearly all actives have a fitted effect of over 60% in size
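Multi-concentration cytotoxicity screen in KB-3-1 cells grown in DMEM lacking phenol red with 10% FBS. After 72 h at 37 °C with compound, ATP-dependent luminescence was recorded.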
SW480 rerep: DNA re-replication induction in SW480 cells; AID 624297; 340,000 tested, 1.8% active; Potency, µM (titrated, usually from 46.1 µM), hits mostly activators; SW480 DNA re-replication, Hoechst DNA content imaging, 48 h; also: nearly all actives have a fitted effect of over 55% in size
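Image-based DNA-content assay: after two days of treatment, nuclei were labelled with the DNA dye Hoechst and imaged, and hits were compounds raising the count of nuclei showing high fluorescence intensity.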
KB-V1 cytotox: kills drug-selected multidrug resistant KB-V1 cells. KB-V1 MDR cells viability, CellTiter-Glo, 72 h. Potency, µM (doses to about 46.1 µM), usual class: cytotoxic. 400,000 tested, 3.4% active; also: nearly all actives have a fitted effect of over 60% in size
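Compound-treated KB-V1 multidrug-resistant cells, 72 h, 37 degrees C; viability by CellTiter-Glo. Fitted qHTS curves give the values.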
Each line names hits and unclear results; the compound was inactive in the other large screens. Compounds with a hit are over-represented: about 7.9% of the library has one in this group of screens. Calls follow the shape of the dose curve; as a rule, active = well fitted curve in the direction sought with a large enough effect; inconclusive = small, poorly fitted or top-dose-only effect, or another doubt; inactive = no such curve, though single readings can be large; an effect the other way counts as inactive or inconclusive.

N=c1ccn(Cc2ccccc2Cl)cc1	KB-3-1 cytotox inconclusive, KB-V1 cytotox inconclusive
COc1ccc(Nc2nc(-c3ccccc3)nc3ccccc23)cc1	HT1080 IDH1KD tx inconclusive, HT1080-NT tox inconclusive, KB-3-1 cytotox inconclusive, KB-V1 cytotox inconclusive
COc1cc(/C=C/C(=O)N2C(=O)c3cccc(N)c3C2=O)cc(OC)c1OC	MCF10A rerep 9.2µM, SW480 rerep inconclusive
CN=c1sc2c(n1C)C(=O)c1ccccc1C2=O	MCF10A rerep 8.2µM, HT1080 IDH1KD tx inconclusive, HT1080-NT tox 18.4µM, KB-3-1 cytotox inconclusive, SW480 rerep 13µM, KB-V1 cytotox inconclusive
COc1ccc(CCNC(=O)c2ccc3c(c2)CCN3S(=O)(=O)c2ccccc2)cc1OC	none (no result: MCF10A rerep, HT1080 IDH1KD tx, HT1080-NT tox, SW480 rerep)
Cc1ccc(C(OCC(O)CNC(C)c2ccccc2)c2ccccc2)cc1 (stereo not given)	MCF10A rerep inconclusive, HT1080 IDH1KD tx 18.4µM, HT1080-NT tox 14.6µM, KB-V1 cytotox inconclusive
C[C@H]1CN([C@@H](C)CO)C(=O)Cc2cc(NC(=O)CCC(F)(F)F)ccc2O[C@H]1CN(C)S(=O)(=O)c1ccc(F)cc1	MCF10A rerep 15µM, HT1080 IDH1KD tx inconclusive, HT1080-NT tox 12µM, KB-3-1 cytotox 5.2µM, SW480 rerep inconclusive
Cc1ccc(/C=C/C(=O)c2ccc(O)cc2)cc1	MCF10A rerep inconclusive, HT1080 IDH1KD tx inconclusive, KB-3-1 cytotox inconclusive, SW480 rerep 18µM, KB-V1 cytotox inconclusive
O=C(NCc1ccccc1)C1C(c2ccc3c(c2)OCO3)=Nc2ccccc2N1C(=O)c1ccco1 (stereo not given)	HT1080 IDH1KD tx 8.2µM, HT1080-NT tox 13µM, KB-3-1 cytotox 7.3µM, KB-V1 cytotox inconclusive (no result: MCF10A rerep, SW480 rerep)
CCOC(=O)c1cc(-c2ccccc2)sc1NC(=O)C(C)Sc1nnc(N)s1 (stereo not given)	MCF10A rerep inconclusive, KB-3-1 cytotox inconclusive, SW480 rerep inconclusive, KB-V1 cytotox 2.1µM
O=C1c2[nH]nc(-c3ccccc3O)c2C(c2cccc(Cl)c2)N1Cc1ccco1 (stereo not given)	MCF10A rerep 7.31µM, HT1080 IDH1KD tx inconclusive, HT1080-NT tox inconclusive, KB-3-1 cytotox inconclusive, SW480 rerep inconclusive, KB-V1 cytotox 14.6µM
CCCN1CNc2c(c(=O)[nH]c(=S)n2Cc2ccc(OC)c(OC)c2)C1	none (no result: MCF10A rerep, KB-3-1 cytotox, SW480 rerep, KB-V1 cytotox)
Cc1ccc(N/C(SCc2ccccc2C)=C(/C#N)C(=O)NCc2ccco2)cc1C	MCF10A rerep inconclusive, KB-3-1 cytotox inconclusive, KB-V1 cytotox 12µM
c1ccc(CCc2nn3c(Cn4nnc5ccccc54)nnc3s2)cc1	none
CCOc1ccc(NC(=O)Cc2csc(COc3cccc(C)c3)n2)cc1	none (no result: MCF10A rerep, HT1080 IDH1KD tx, HT1080-NT tox, SW480 rerep)
Cc1ccc2nc3c(cc2c1)c(C)nn3-c1ccccc1	MCF10A rerep inconclusive, SW480 rerep 7.3µM
CCOc1ccc(-n2nc3ccc(N)cc3n2)cc1	MCF10A rerep 18µM, SW480 rerep inconclusive
CCOC(=O)[C@]12CCCC=C1N(Cc1ccco1)C(=O)[C@H](CC(=O)NCCCCc1ccccc1)C2	HT1080 IDH1KD tx inconclusive, KB-3-1 cytotox inconclusive, KB-V1 cytotox 15µM (no result: MCF10A rerep, SW480 rerep)
Nc1c(C(=O)c2ccc(F)cc2)oc2ccccc12	MCF10A rerep 7.3µM, KB-3-1 cytotox inconclusive
CCSc1cnn(-c2ccccc2)c(=O)c1Cl	MCF10A rerep inconclusive, HT1080 IDH1KD tx inconclusive, HT1080-NT tox inconclusive, SW480 rerep inconclusive
O=C(CSc1nc2ccccc2c(=O)[nH]1)Nc1ccc([N+](=O)[O-])cc1	MCF10A rerep inconclusive, HT1080 IDH1KD tx 9.2µM, HT1080-NT tox inconclusive, KB-3-1 cytotox inconclusive, SW480 rerep inconclusive, KB-V1 cytotox inconclusive
CCOC(=O)n1c(=O)n(Cc2ccccc2)c2ccccc21	KB-V1 cytotox inconclusive
CCCCCCCCCC[n+]1cccc(Br)c1	KB-3-1 cytotox inconclusive (no result: MCF10A rerep, HT1080 IDH1KD tx, HT1080-NT tox, SW480 rerep)
COc1cc2c(cc1OC)C(C)N(C(=O)c1cc3c(s1)-c1c(C)cccc1OC3)CC2 (stereo not given)	MCF10A rerep 16µM, HT1080 IDH1KD tx inconclusive
O=C(NC1CCCCC1)c1ccc2c(c1)N(Cc1ccc(Cl)cc1)C(=O)c1ccccc1S2(=O)=O	none (no result: MCF10A rerep, HT1080 IDH1KD tx, HT1080-NT tox, SW480 rerep)
Cc1c(OC(C)C(=O)NCc2ccccn2)ccc2c3c(c(=O)oc12)CCCC3 (stereo not given)	none
Cc1ccc2occ(CN3CCN(c4ccccc4)CC3)c(=O)c2c1	MCF10A rerep inconclusive, HT1080 IDH1KD tx inconclusive, KB-V1 cytotox 23µM
Cc1cc(C)cc(S(=O)(=O)N2CCN(c3nc(-c4cccs4)nc4ccccc34)CC2)c1	none (no result: MCF10A rerep, KB-3-1 cytotox, SW480 rerep, KB-V1 cytotox)
O=S(=O)(Nc1ccc(F)cc1Cl)c1ccc(-c2cnc(C3CC3)o2)cc1	MCF10A rerep 1.03µM, HT1080 IDH1KD tx inconclusive, HT1080-NT tox 1.16µM, KB-3-1 cytotox 1.16µM, SW480 rerep inconclusive, KB-V1 cytotox 1.46µM
O=C(Nc1ccc(N2CCCCC2)cc1)c1ccccn1	MCF10A rerep inconclusive, HT1080 IDH1KD tx 10µM, HT1080-NT tox 9.2µM, KB-3-1 cytotox inconclusive, KB-V1 cytotox inconclusive
Cc1ccc(CNC(=O)c2cnc3c(-c4ccccc4)c(C)nn3c2C)o1	none (no result: MCF10A rerep, HT1080 IDH1KD tx, HT1080-NT tox, SW480 rerep)
COCC(C)n1c(C)cc(C(=O)CSc2nc3ccccc3c(=O)[nH]2)c1C (stereo not given)	MCF10A rerep inconclusive, HT1080 IDH1KD tx inconclusive, HT1080-NT tox inconclusive, KB-3-1 cytotox 21µM, KB-V1 cytotox 2.6µM
CCc1ccccc1N(C)S(=O)(=O)c1ccc(-c2cc(C)no2)s1	MCF10A rerep 2.3µM, HT1080 IDH1KD tx inconclusive, KB-3-1 cytotox inconclusive, KB-V1 cytotox inconclusive
CCCc1nc(SCC(=O)Nc2nnc(CC)s2)c2c(=O)n(C)c(=O)n(C)c2n1	none
CC(=O)N1CCN(C(=O)c2cccc(S(=O)(=O)N3CCN(c4ccccc4)CC3)c2)CC1	none
COc1ccc2nc(NC(=O)C3CCCN3S(=O)(=O)c3ccc(C)cc3)sc2c1 (stereo not given)	KB-V1 cytotox 18µM
COc1ccc(Cn2c(=O)cc(N)n(-c3ccccc3C)c2=O)cc1	MCF10A rerep inconclusive, HT1080 IDH1KD tx 16µM, HT1080-NT tox 21µM, KB-3-1 cytotox inconclusive, SW480 rerep 15µM
Cc1ccc(-c2cccc(C(=O)NCc3ccccc3)n2)c2ccccc12	MCF10A rerep inconclusive, HT1080 IDH1KD tx inconclusive, HT1080-NT tox inconclusive, KB-3-1 cytotox inconclusive, SW480 rerep 16.4µM, KB-V1 cytotox inconclusive
COc1cc(C(=O)Nc2ccc3c(c2)nc(C)n3C)cc(OC)c1OC	HT1080 IDH1KD tx 9.2µM, HT1080-NT tox 6.51µM, KB-3-1 cytotox 4.11µM, SW480 rerep 14.6µM
COc1ccccc1-c1ccc(/C=C2\C=CC(=O)O2)o1	MCF10A rerep 21µM, HT1080 IDH1KD tx inconclusive, SW480 rerep inconclusive
COc1ccc(-c2cccc(NS(=O)(=O)c3cc(C)c(Cl)cc3C)c2)nn1	none (no result: MCF10A rerep, HT1080 IDH1KD tx, HT1080-NT tox, SW480 rerep)
Cc1ccc2cc(C3C(C#N)=C(N)Oc4c3ccc3cccnc43)c(=O)[nH]c2c1 (stereo not given)	MCF10A rerep inconclusive, HT1080 IDH1KD tx inconclusive, HT1080-NT tox 11.2µM, SW480 rerep inconclusive

Bioassay records (PubChem BioAssay)
